From the supplement of paper PMC6555819

Tested on: VDR:RXRa (NR concentration 270 nM, RXRa partner concentration 90 nM)
Experiment: PBM binding z-score (relative to random genomic background probes); higher = stronger binding; sequences stand for … in GC…GCGATTGACAGCGTAGAATGAAGG
Experimental: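 Protein-binding microarray (Agilent 4x180K custom design, double-stranded 60-nt probes: 5' GC cap, 34-nt variable region, 24-nt constant primer region; full probe sequence given). Purified or IVT nuclear receptor:RXRα heterodimers (3:1 NR:RXRα, mostly 270:90 nM) or homodimers were incubated for 1 h in PBS with 2% milk and no ligand, then detected with Alexa488 antibodies. Fluorescence from o1-orientation probes (~5 replicates averaged) was converted to z-scores against 500 random hg19 background probes. Variable regions are seed direct-repeat (DR0–DR5) sites, all their single-nucleotide variants and half-site ablations.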

Q: With TAGCCAAGGTCAGATCGGGCCAGTATACGCTATA as the sequence, how does the PBM binding z-score read?
A: 3.07

Q: Which PBM binding z-score does the source give for CCGAGTAGGTGACGAGGGGGCATTCAGTGCGAAT here?
A: 4.37

Q: How did the PBM binding z-score turn out when CCGACTGGGCCATTCAGAGGTCATTGATCATATG was run?
A: 3.7

Q: With CCGAGTAGGTTACGAGGGGACATTCAGTGCGAAT as the sequence, how does the PBM binding z-score read?
A: 2.82

Q: CAATGTAGGTTAAGGGGGTCATTCAGTTTGAAAG was tested. Which PBM binding z-score did it give?
A: 7.74

Q: How did the PBM binding z-score turn out when ATATGTAGGTTAGCTGGAGTCATTCAGACTAGGC was run?
A: 0.533

Q: With CCGACTAGGTTACGAGGGGGCATTCAGTGCGAAT as the sequence, how does the PBM binding z-score read?
A: 4.96

Q: Which PBM binding z-score does the source give for TCGAGTAGGTTACGGGGGCAATCAGGGATGAAGA here?
A: 3.22

Q: How did the PBM binding z-score turn out when CCTACTGGGCCATTCAGAGGTCATTGTTCATATG was run?
A: 3.9

Q: CCGAGTAGGTTAAGAGGGGGCATTCAGTGCGAAT was tested. Which PBM binding z-score did it give?
A: 5.44

Q: ATCTCTAGGTAAAGTTCATTGAAAGATCGATAGA was tested. Which PBM binding z-score did it give?
A: 3.08

Q: For TCGAGTAGGTTACGGGGGCATTCACGGATGAAGA, which PBM binding z-score is on record?
A: 3.95

Q: With CCCGCTAGGTCATGGTCAGCTAATCTACAGTATG as the sequence, how does the PBM binding z-score read?
A: 1.69

Q: Which PBM binding z-score does the source give for CCCCGGAGGACAGAAGGTCAGAGCTGTCCGCTTT here?
A: 0.723

Q: With ATATGTAGGTTAGCTGGCGTCATTCAGACTAGGC as the sequence, how does the PBM binding z-score read?
A: -0.12

Q: CACACTAGGTCAAGAGGTCAAAGTCCGCTTCCCG was tested. Which PBM binding z-score did it give?
A: 6.08

Q: Which PBM binding z-score does the source give for CCTAGTAGGTTATGGGGCATTCAGGCAACGGTGA here?
A: 0.233

Q: How did the PBM binding z-score turn out when TCTCGGAGGACACGAAAGGTCAGAACTCGACATC was run?
A: 3.19

Q: CTATGTACGTTAAGGGGGTCATTCAGTTTGAAAG was tested. Which PBM binding z-score did it give?
A: 6.72

Q: Which PBM binding z-score does the source give for GCATATAGGTAATTCAAGGTGAAAGTCCGATTGT here?
A: 0.627

Q: For CGAACTGGGTCAAAGGACAGTGAAAGGCGACGTA, which PBM binding z-score is on record?
A: 1.39

Q: For TAGCCTAGGTCATTCAGGGGGCAGTATAGAAAGC, which PBM binding z-score is on record?
A: 4.82

Q: CCTTACGGGTCAAGGTTGTAGCACGGGTGGTACG was tested. Which PBM binding z-score did it give?
A: 3.02

Q: With AGTAGCAGGCCAAGGGTCACTCAAGATTAGTCCG as the sequence, how does the PBM binding z-score read?
A: 2.94

Q: For CTCGAAAGGTCGTGCTCAGGTGAGTATGCCAAAC, which PBM binding z-score is on record?
A: 3.25

Q: Which PBM binding z-score does the source give for TCTGCTATGTCAACGATGGTCAGCTAATCTGCTA here?
A: -0.405

Q: With CCTAGCCGGCCAATCTGGGTCACTCAAGGCTTGA as the sequence, how does the PBM binding z-score read?
A: 0.613

Q: How did the PBM binding z-score turn out when TCGAGTTGGTTACGGGGGCATTCAGGGATGAAGA was run?
A: 3.63

Q: For CCTACTGGGCCATTGAGAGGTCATTGATCATATG, which PBM binding z-score is on record?
A: 3.81

Q: Which PBM binding z-score does the source give for CGAACTAGGTCACCAGGACAGTGACGAGGTTGGA here?
A: 2.13

Q: Which PBM binding z-score does the source give for ATATGTAGGTTAGCGTCATTCAGAAAGTAGGGAA here?
A: 0.0435

Q: For GCTAGTTGGTCAGTAAATGGTCACACACCGGTCG, which PBM binding z-score is on record?
A: -0.166

Q: CCTGCTAGTTCAATGGTCAGCTAAAGCAGCTCGC was tested. Which PBM binding z-score did it give?
A: 0.426

Q: With CCTACTGGGCCATTCAGAGGTCATCGATCATATG as the sequence, how does the PBM binding z-score read?
A: 4.05

Q: Which PBM binding z-score does the source give for CGTCCAACGTCAAGGTCAGTGAAAGAGACTCGAA here?
A: 1.18

Q: Which PBM binding z-score does the source give for CCGAGTAGGTTACGAGGGGGCATTCGGTGCGAAT here?
A: 5.48

Q: CCATGTAGGTTAAGGGGGTCATTCAGTTTGAAAG was tested. Which PBM binding z-score did it give?
A: 7.41

Q: For CGAACTAGGTCACCACGACAGTGAAGAGGTTGGA, which PBM binding z-score is on record?
A: 2.04

Q: With CGTCCAAGGTCAATGTTAGGTCAGTGAAAGCATT as the sequence, how does the PBM binding z-score read?
A: 4.92

Q: With CGAACTAGGTCAAAGGACAGAGAAAGGCGACGTA as the sequence, how does the PBM binding z-score read?
A: 1.54
